Data reported in PubChem BioAssay (NCI).
About 83,000 compounds went through this panel and 20% of them were active in at least one assay; those are over-represented in the sample as a whole.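 Percent growth is the endpoint: 0 to 100 indicates growth inhibition (40 means 60% inhibition), 0 means no net growth, and negative values indicate cell death.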 Unmarked numbers belong to inactive results. The source made the active and inactive calls. Rule for the calls: active = growth percent below 10; inactive = the rest.

Legend:
Assay in all cases: NCI-60 one-dose screen, 48 h (100 = growth as untreated, 0 = no growth, -100 = all killed)
Settings in all cases: 10 µM unless noted
[1] = system: DU-145 prostate
[2] = system: K-562 leukemia
[3] = system: MALME-3M melanoma
[4] = system: MDA-MB-231 breast
[5] = system: RXF 393 renal
[6] = system: SF-268 CNS
[7] = system: SF-295 CNS
[8] = system: SF-539 CNS
[9] = system: UACC-257 melanoma
[10] = system: M14 melanoma
[11] = system: HT29 colon
[12] = system: SNB-75 CNS
[13] = system: SNB-19 CNS
[14] = system: U251 CNS
[15] = system: PC-3 prostate
[16] = system: SK-MEL-5 melanoma
[17] = system: UACC-62 melanoma
[18] = system: LOX IMVI melanoma
[19] = system: SK-MEL-28 melanoma
[20] = system: HCT-15 colon

SMILES	growth [1]	growth [2]	growth [3]	growth [4]	growth [5]	growth [6]	growth [7]	growth [8]	growth [9]	growth [10]	growth [11]	growth [12]	growth [13]	growth [14]	growth [15]	growth [16]	growth [17]	growth [18]	growth [19]	growth [20]
O=[N+]([O-])/C=C\c1ccc(Cl)c(Cl)c1	70%	11.8%	-0.637% (active)	74.8%	-79.8% (active)	69.2%	98.8%	65.2%	69.6%	-9.23% (active)	-40.4% (active)	42%	61.5%	19.3%	70.1%	56.3%	58.9%	-30.7% (active)	89.7%	–
C1CCC([PH+](C2CCCCC2)C2CCCCC2[PH+](C2CCCCC2)C2CCCCC2)CC1.O=C(C1[CH-]CCCC1)C1CCCC[N-]1.[Au] (configuration not stated)	-38.7% (active)	5.08% (active)	-66.3% (active)	-54.9% (active)	-95.2% (active)	-28.5% (active)	-46.8% (active)	-87.9% (active)	-45.6% (active)	-52.2% (active)	-43.7% (active)	-6.22% (active)	-95.2% (active)	-84.1% (active)	-6.85% (active)	-98.8% (active)	-85.8% (active)	-95.9% (active)	-69.5% (active)	–
COc1ccc(C/C(C)=C(\c2ccc(OCCN3CCOCC3)cc2)c2ccc(OC(=O)Cc3ccccc3)cc2)cc1	9.74% (active)	-24.7% (active)	-79.5% (active)	-48.4% (active)	-83.3% (active)	-21.3% (active)	-57.6% (active)	-85.4% (active)	-89.2% (active)	-66.9% (active)	-89.7% (active)	–	13.8%	-97.3% (active)	-1% (active)	-91.9% (active)	-87.7% (active)	-94.1% (active)	-80.6% (active)	-23.7% (active)
Cc1ccc(C(Cc2ccccc2)NCCO)cc1 (configuration not stated)	104%	104%	97.2%	103%	99.2%	98%	98.3%	85.1%	92%	87%	65.4%	87.1%	99.3%	87.8%	69.4%	98.4%	94.7%	100%	61.9%	–
CC1(C)C(C(=O)c2cn(CCCCF)c3ccccc23)C1(C)C	105%	71.3%	92.9%	94%	84.5%	98.8%	91.5%	93.2%	81.1%	95%	48.8%	96%	104%	86%	85%	92.1%	88.4%	92.9%	116%	–
CC(=O)OCc1cc[c]([Hg][Cl])o1	84.2%	7.96% (active)	-39.7% (active)	26%	-38.7% (active)	22.5%	78.1%	44.2%	53.5%	13%	46%	42.7%	45.2%	7.54% (active)	43.8%	42.6%	47.8%	-50.5% (active)	12.3%	–
Clc1cccc(N2COOC3(OOC2)C2CC4CC(C2)CC3C4)c1	89.6%	66.2%	73.5%	98.9%	92.1%	83.8%	86.1%	73.3%	98%	93.8%	85.2%	–	101%	35.8%	74.8%	86.5%	93.3%	-63.4% (active)	114%	94.6%
CC(=O)O[C@H](C[C@H](C(C)C)N(C)C(=O)[C@@H](NC(=O)[C@H]1CCCCN1C)C(C)C)c1nc(C(=O)NC2CCC(C(=O)O)CC2)cs1 (some centres not stated)	41.1%	22.8%	61.8%	64.1%	44.1%	48.2%	35.1%	27.5%	50%	41.5%	17.7%	-1.9% (active)	40.9%	33.2%	48.5%	49.8%	28%	35.5%	71.4%	–
